Measurements taken from PubChem BioAssay (Tox21).
Where “and” joins values, the source holds several entries; their conditions need not be identical. Equal values may be shown once. Results filed as inconclusive are left out. Some structures have more than one record in an assay (separate samples or runs), and their calls can disagree. Calls of active or inactive are those of the source. Unless noted, calls come from the whole dose curve; as a rule, active = well fitted curve in the direction sought with a large enough effect in the repeat runs; inconclusive = weak or mixed curves; inactive = no such curve, though single readings can be large; an effect the other way counts as inactive or inconclusive.

Experiments:
[1] = A CellTox Green Cytotoxicity Assay to monitor cytotoxicity in HepG2 cells - 32 hour (AID 1224883); note: nearly all actives have a fitted effect of over 50% in size; note: potency is the fitted concentration of half-maximal effect
In short: (§1)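 HepG2 cells were seeded together with the CellTox Green dye at 600 cells/well, left 5 h at 37 C/5% CO2, then given compounds in DMSO. Fluorescence from dye bound to dead-cell DNA was read repeatedly over 40 h of treatment at 37 C.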

[2] = A CellTox Green Cytotoxicity Assay to monitor cytotoxicity in HEK293 cells - 8 hour (AID 1224884); note: nearly all actives have a fitted effect of over 35% in size
In short: (§2)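 HEK293 cells premixed with CellTox Green dye were seeded at 600 cells/well and left 5 h at 37 C/5% CO2 before pin transfer of 23 nL compound in DMSO. Fluorescence from dye bound to dead-cell DNA was read during 40 h treatment.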

[3] = qHTS RealTime-Glo MT Cell Viability Assay in HepG2 cells - 16 hour (AID 1224885); note: nearly all actives have a fitted effect of over 50% in size
In short: (§3)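 HepG2 suspension premixed with RealTime-Glo reagents is plated at 600 cells per well and left 5 h at 37 C/5% CO2. Compounds in DMSO then go in, and bioluminescence reflecting viable cell number is recorded over 40 h.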

[4] = qHTS RealTime-Glo MT Cell Viability Assay in HEK293 cells - 24 hour (AID 1224886); note: nearly all actives have a fitted effect of over 50% in size; note: potency is the fitted concentration of half-maximal effect
In short: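 Reads taken at 0, 8, 16, 24, 32 and 40 h from the same wells. HEK293 cells (600/well) carried RealTime-Glo reagents from seeding, with compound added after a 5 h settle at 37 C.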

[5] = qHTS RealTime-Glo MT Cell Viability Assay in HEK293 cells - 8 hour (AID 1224887); note: top concentration of the series differs between compounds; nearly all actives have a fitted effect of over 50% in size
In short: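 HEK293 cells mixed with RealTime-Glo reagents (NanoLuc plus cell-permeant prosubstrate) at 600 cells/well, preincubated 5 h at 37 C/5% CO2, then given 23 nL compound in DMSO. Nonlytic luminescence from viable cells was read at 0, 8, 16, 24, 32 and 40 h.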

[6] = A CellTox Green Cytotoxicity Assay to monitor cytotoxicity in HEK293 cells - 16 hour (AID 1224888); note: nearly all actives have a fitted effect of over 35% in size
In short: as §2

[7] = qHTS assay to identify small molecule antagonists of the estrogen receptor alpha (ER-alpha) signaling pathway using the BG1 cell line in the presence of 0.1 nM 17-beta-estradiol - cell viability counter screen (AID 1259241); note: nearly all actives have a fitted effect of over 40% in size
In short: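 VM7Luc4E2 cells (endogenous ER-alpha, 4×ERE-luciferase), hormone-starved 5 days in charcoal-stripped FBS, were treated with compounds plus 0.1 nM 17beta-estradiol for 22 hr at 37C; viability read in same wells as CellTiter-Fluor live-cell protease fluorescence.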

[8] = qHTS assay to identify small molecule antagonists of the androgen receptor (AR) signaling pathway using the MDA cell line in the presence of 0.5 nM R1881 - cell viability counter screen (AID 1259242); note: nearly all actives have a fitted effect of over 45% in size
In short: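 MDA-kb2 cells (human breast carcinoma, stably carrying MMTV-luciferase reporter) were exposed to compounds with 0.5 nM R1881 (final) for 16 hr at 37C, 0% CO2; viability then read as live-cell protease fluorescence (CellTiter-Fluor, 30 min) in the same wells.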

[9] = biological target: Estrogen receptor (Homo sapiens) (UniProt P03372); test: qHTS assay to identify small molecule antagonists of the estrogen receptor alpha (ER-alpha) signaling pathway using the BG1 cell line in the presence of 0.1 nM 17-beta-estradiol (AID 1259244); note: nearly all actives have a fitted effect of over 50% in size; note: potency is the fitted concentration of half-maximal effect
In short: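 VM7Luc4E2 cells (endogenous full-length ER-alpha, stable 4xERE-luciferase) were grown 5 days in phenol red-free medium with charcoal-stripped FBS, then exposed 22 h at 37C to compounds plus 0.1 nM (final) 17beta-estradiol; ONE-Glo luminescence read-out.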

[10] = qHTS assay to identify small molecule phospholipidosis (PLD) inducers (AID 1259344; active = well fitted curve in the direction sought with a large enough effect; an effect the other way counts as inactive or inconclusive)
In short: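 HepG2 cells, 900/well, treated with compound plus LipidTOX Red for 24 h at 37 C; amiodarone positive and DMSO negative controls. Fixed with paraformaldehyde/Hoechst, then high-content imaging scored LipidTOX pit count and integrated intensity per well and per cell.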

[11] = qHTS assay to identify small molecule HDAC inhibitors (AID 1259364); note: nearly all actives have a fitted effect of over 45% in size; note: potency is the fitted concentration of half-maximal effect
In short: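 Wild-type HCT-116 cells were plated overnight, exposed to compounds for 2 h at 37 °C, then given HDAC-Glo class I/II luminogenic reagent for 30 min at room temperature before luminescence was read.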

[12] = qHTS assay to identify small molecule HDAC inhibitors - cell viability counter screen (AID 1259365)
In short: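 Wild-type HCT-116 cells were seeded at 1,500 per well, incubated overnight at 37 C, then exposed to compounds in DMSO for 2hr. Viability was read by CellTiter-Glo luminescence after 30min at room temperature.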

[13] = qHTS assay to identify small molecule agonists of the sonic hedgehog signaling (Shh) pathway - cell viability counter screen (AID 1259366); note: nearly all actives have a fitted effect of over 50% in size
In short: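 NIH/3T3-derived 3T3 Gli1-Luc cells (stable Gli1-responsive firefly luciferase reporter) were seeded, rested 4 hr at 37 C/5% CO2, then exposed to compounds in DMSO for 24 hr; viability was read by CellTiter-Fluor fluorescence in the same wells.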

[14] = qHTS assay to identify small molecule agonists of the sonic hedgehog signaling (Shh) pathway (AID 1259368; calls by dose curve; note: series mostly up to about 92 µM; nearly all actives have a fitted effect of over 15% in size)
In short: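 NIH/3T3-derived 3T3Gli1-Luc cells carrying a stably integrated Gli1 response element–firefly luciferase reporter were plated, left 4 hr at 37 C, then given compounds in DMSO for 24 hr. Luminescence was read 30 min after adding luciferase reagent.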

[15] = qHTS assay to identify small molecule antagonists of the sonic hedgehog signaling (Shh) pathway (AID 1259369; calls by dose curve; note: nearly all actives have a fitted effect of over 45% in size; note: potency is the fitted concentration of half-maximal effect)
In short: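 NIH/3T3-derived 3T3Gli1-Luc cells with stably integrated Gli1-Luc reporter were preincubated 4hr at 37 C, then given compounds in DMSO plus Shh conditioned medium and incubated 24hr. Firefly luciferase luminescence read after 30min reagent at room temperature.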

[16] = biological target: Estrogen receptor beta (Homo sapiens) (UniProt Q92731); test: qHTS assay to identify small molecule agonists of the estrogen receptor beta (ER-beta) signaling pathway (AID 1259377; active = well fitted activation curve with a large enough effect in the signal ratio in the repeat runs, not every such curve was filed as active; the % refers to the signal ratio)
In short: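 ER-beta-UAS-bla HEK293T (GripTite) cells carrying a UAS-driven beta-lactamase reporter, in medium with 2% charcoal-stripped FBS, were exposed to compounds for 16 hr at 37C; LiveBLAzer B/G FRET substrate was then added and fluorescence read after 2 hours at room temperature.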

[17] = qHTS RealTime-Glo MT Cell Viability Assay in HepG2 cells - 0 hour (AID 1224889); note: nearly all actives have a fitted effect of over 50% in size; note: potency is the fitted concentration of half-maximal effect
In short: as §3

[18] = A CellTox Green Cytotoxicity Assay to monitor cytotoxicity in HepG2 cells - 8 hour (AID 1224890); note: nearly all actives have a fitted effect of over 45% in size
In short: as §1

[19] = qHTS assay to identify small molecule antagonists of the sonic hedgehog signaling (Shh) pathway - cell viability counter screen (AID 1259367); note: nearly all actives have a fitted effect of over 55% in size
In short: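 NIH/3T3-derived Gli1-Luc reporter cells, 2,000/well, plated 4 hr before compound addition, then stimulated with conditioned medium for 24 hr at 37C. Viability measured in the same wells by CellTiter-Fluor fluorescence, reagent added at 23 hr for 1 hr.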

[20] = biological target: Androgen receptor (Homo sapiens) (UniProt P10275); test: qHTS assay to identify small molecule antagonists of the androgen receptor (AR) signaling pathway using the MDA cell line in the presence of 0.5 nM R1881 (AID 1259243); note: nearly all actives have a fitted effect of over 50% in size
In short: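 MDA-kb2 human breast carcinoma cells carrying an MMTV-luciferase reporter (AR- and GR-responsive) were plated, rested 5 hr at 37C, dosed with compounds, then stimulated with 0.5 nM R1881 (final) for 16 hr; luminescence was read after ONE-Glo.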

Measured: Potency

Estrogen receptor (Homo sapiens), sequence (P03372 whole entry, looked up): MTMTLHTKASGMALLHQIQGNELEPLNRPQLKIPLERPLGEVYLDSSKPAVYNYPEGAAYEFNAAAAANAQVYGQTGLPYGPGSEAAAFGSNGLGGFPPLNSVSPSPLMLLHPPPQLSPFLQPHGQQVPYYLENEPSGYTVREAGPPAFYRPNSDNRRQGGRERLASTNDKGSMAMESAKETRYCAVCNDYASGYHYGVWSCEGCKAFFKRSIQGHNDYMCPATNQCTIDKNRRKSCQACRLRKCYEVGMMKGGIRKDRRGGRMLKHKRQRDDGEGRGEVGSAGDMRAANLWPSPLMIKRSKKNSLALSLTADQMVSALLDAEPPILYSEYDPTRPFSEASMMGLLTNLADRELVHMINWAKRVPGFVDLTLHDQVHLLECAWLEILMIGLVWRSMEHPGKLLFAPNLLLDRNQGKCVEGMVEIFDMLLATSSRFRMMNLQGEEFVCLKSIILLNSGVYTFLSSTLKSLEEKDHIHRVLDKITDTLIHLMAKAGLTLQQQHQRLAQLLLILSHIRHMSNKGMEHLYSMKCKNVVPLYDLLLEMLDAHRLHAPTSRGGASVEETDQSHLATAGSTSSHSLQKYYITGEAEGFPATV
Estrogen receptor beta (Homo sapiens), sequence (Q92731 whole entry, looked up): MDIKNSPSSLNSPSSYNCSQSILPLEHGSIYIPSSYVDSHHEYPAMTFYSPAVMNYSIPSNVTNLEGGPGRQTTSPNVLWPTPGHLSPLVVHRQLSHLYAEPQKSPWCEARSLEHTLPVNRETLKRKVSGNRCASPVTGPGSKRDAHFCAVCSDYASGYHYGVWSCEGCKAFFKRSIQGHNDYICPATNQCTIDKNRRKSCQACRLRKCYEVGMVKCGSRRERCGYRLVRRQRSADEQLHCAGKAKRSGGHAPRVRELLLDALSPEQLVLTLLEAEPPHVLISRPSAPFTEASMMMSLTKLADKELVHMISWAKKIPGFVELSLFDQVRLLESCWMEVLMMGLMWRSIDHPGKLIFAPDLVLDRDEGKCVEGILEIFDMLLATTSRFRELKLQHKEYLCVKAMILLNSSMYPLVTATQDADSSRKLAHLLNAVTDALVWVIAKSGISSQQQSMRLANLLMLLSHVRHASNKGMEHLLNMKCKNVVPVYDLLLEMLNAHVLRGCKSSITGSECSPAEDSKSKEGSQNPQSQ
Androgen receptor (Homo sapiens), sequence (P10275 whole entry, looked up): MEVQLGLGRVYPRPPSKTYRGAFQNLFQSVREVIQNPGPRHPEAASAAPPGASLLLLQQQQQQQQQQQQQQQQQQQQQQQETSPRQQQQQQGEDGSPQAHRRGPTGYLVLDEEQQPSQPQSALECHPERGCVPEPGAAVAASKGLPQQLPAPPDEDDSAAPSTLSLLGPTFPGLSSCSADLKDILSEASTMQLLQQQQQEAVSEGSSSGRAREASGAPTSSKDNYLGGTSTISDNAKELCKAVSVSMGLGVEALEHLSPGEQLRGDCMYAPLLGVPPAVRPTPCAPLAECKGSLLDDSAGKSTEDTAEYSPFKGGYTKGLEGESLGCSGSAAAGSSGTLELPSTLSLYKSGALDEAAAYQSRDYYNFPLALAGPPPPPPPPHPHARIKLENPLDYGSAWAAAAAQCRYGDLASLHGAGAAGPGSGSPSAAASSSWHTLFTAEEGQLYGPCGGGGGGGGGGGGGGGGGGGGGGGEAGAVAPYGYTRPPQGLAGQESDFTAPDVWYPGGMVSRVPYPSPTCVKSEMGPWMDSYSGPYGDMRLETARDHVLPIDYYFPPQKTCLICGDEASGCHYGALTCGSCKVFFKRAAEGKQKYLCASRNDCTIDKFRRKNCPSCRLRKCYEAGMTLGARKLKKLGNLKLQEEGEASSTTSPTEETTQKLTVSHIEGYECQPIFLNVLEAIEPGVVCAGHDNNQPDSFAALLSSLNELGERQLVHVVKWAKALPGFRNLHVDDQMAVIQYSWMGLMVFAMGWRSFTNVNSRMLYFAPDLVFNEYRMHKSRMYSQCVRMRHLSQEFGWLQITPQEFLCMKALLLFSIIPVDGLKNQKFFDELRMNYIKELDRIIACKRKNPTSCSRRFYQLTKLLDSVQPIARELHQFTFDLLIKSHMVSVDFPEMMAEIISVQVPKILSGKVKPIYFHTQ

CCCCC1C(=O)N(c2ccccc2)N(c2ccccc2)C1=O
not listed: [17] | [18] | [19] | [20]
inactive: all other assays above

C[C@]12C=CC(=O)C=C1CC[C@@H]1[C@@H]2[C@@H](O)C[C@@]2(C)[C@H]1CC[C@]2(O)C(=O)CO
active: [17] 21.6 µM and 19.5 µM
not listed: [2] | [20]
inactive: all other assays above

Cc1ccc(O)cc1
not listed: [9] | [18]
inactive: all other assays above

N=C(N)c1ccc(OCCCCCOc2ccc(C(=N)N)cc2)cc1
48.8 µM (active) and inactive: [1]
active: [4] 19.4 µM and 18.6 µM | [9] 13.6 µM and 18.5 µM | [11] 8.59 µM and 9.26 µM | [15] 3.84 µM and 2.33 µM and 18.8 µM
not listed: [16] | [20]
inactive: all other assays above

CCCN(CCC)S(=O)(=O)c1ccc(C(=O)O)cc1
not listed: [9] | [19]
inactive: all other assays above

NNC(=O)c1ccncc1
not listed: [19] | [20]
inactive: all other assays above

Cc1noc(NS(=O)(=O)c2ccc(N)cc2)c1C
not listed: [20]
inactive: all other assays above

Cc1cn([C@H]2C[C@H](N=[N+]=[N-])[C@@H](CO)O2)c(=O)[nH]c1=O
17.7 µM (active) and inactive: [15]
not listed: [16] | [19] | [20]
inactive: all other assays above

Cc1cc(=O)n(-c2ccccc2)n1C
not listed: [6] | [19]
inactive: all other assays above

Oc1ccc(/C=C/c2cc(O)cc(O)c2)cc1
inactive: [2]
